Screening data deposited in PubChem BioAssay by National Center for Advancing Translational Sciences (NCATS).
GLP1R inv ag = qHTS of GLP-1 Receptor Inverse Agonists (Inhibition Mode); Potency, µM (highest dose often 38.3 µM), hits mostly inhibitors; Glucagon-like peptide 1 receptor (Homo sapiens), P43220; 410,000 compounds, 1.6% hits; HEK293 GLP-1R CRE-luciferase, luminescence, 24 h; GLP-1R form is constitutively active; AID 624417, 2012; further: nearly all actives have a fitted effect of over 55% in size
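Assay principle: reduced luminescence from a cAMP-responsive reporter in HEK293 cells co-expressing a constitutively active GLP-1R. Conditions: 24 hr compound incubation, 37 deg C, 5% CO2.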
HEK293 tox = qHTS of GLP-1 Receptor Inverse Agonists: Cytotox Screen; 410,000 compounds, 0.13% hits; Potency, µM (top dose mostly 38.3 µM), usual class: inhibitors; AID 624418, 2012; HEK293 cAMP-luciferase reporter cells, luminescence, 24 h;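 further: loss of luciferase light is scored as toxicity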
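1536-well qHTS counterscreen of the MLSMR; 200 cells/uL, 12 h pre-incubation, 23 nL cpd, 24 h at 37 deg C 5% CO2, luciferase detection reagent, 12 min RT, luminescence. Inhibition = undesired.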
PTHR1 agonist = qHTS for PTHR1 Agonists: Primary Screen | AID 743266, 2014 | 410,000 compounds, 0.075% hits | Potency, µM (titrated, usually from 115 µM), hits mostly activators | Parathyroid hormone/parathyroid hormone-related peptide receptor (Homo sapiens), Q03431 | HEK293 GP2 PTHR1 cells, GloSensor cAMP luminescence, 1 h; further: nearly all actives have a fitted effect of over 55% in size
Target sequence (Q03431 whole entry, looked up): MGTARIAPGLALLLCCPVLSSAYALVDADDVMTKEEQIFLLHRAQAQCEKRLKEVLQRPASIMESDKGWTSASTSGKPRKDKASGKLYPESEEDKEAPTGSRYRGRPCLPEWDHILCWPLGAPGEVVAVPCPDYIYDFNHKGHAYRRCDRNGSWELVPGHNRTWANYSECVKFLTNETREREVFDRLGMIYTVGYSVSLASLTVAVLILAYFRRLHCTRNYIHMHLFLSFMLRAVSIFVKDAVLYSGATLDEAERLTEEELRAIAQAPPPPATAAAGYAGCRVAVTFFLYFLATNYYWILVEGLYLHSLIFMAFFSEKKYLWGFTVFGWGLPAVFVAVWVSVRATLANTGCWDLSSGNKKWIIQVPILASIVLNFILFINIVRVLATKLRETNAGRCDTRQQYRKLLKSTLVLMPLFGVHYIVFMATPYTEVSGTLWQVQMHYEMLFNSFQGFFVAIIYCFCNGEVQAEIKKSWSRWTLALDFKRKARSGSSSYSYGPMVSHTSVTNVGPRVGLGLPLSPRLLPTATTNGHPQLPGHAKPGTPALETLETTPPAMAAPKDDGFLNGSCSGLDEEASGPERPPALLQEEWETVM
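HEK-293-derived GP2 cells expressing PTHR1 and a GloSensor cAMP reporter, 3,000/well, plated overnight, given luciferin plus IBMX (each 0.5 mM as added) for 1 h at 37 °C, then compound for 1 h at 37 °C. Luminescence was read after 15 min at room temperature.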
GLP1R ag = qHTS of GLP-1 Receptor Agonists. 380,000 compounds, 0.007% hits. HEK293 GLP-1R CRE-luciferase, luminescence, 4-6 h; cells express a hypersensitive GLP-1R form. Potency, µM (highest dose often 45.6 µM), most hits filed as activators
A number is an active result; i = inactive; ? = inconclusive; nt = no result shown; ! = not confirmed by another sample; [ ] = another dose, or the depositor's remark. Hits are enriched below; roughly 1.7% of the tested compounds scored in any of these assays. The call rests on the fitted dose curve; in most records, active means well fitted curve in the direction sought with a large enough effect; inconclusive means small, poorly fitted or top-dose-only effect, or another doubt; inactive means no such curve, though single readings can be large; an effect the other way counts as inactive or inconclusive.

SMILES	GLP1R inv ag	HEK293 tox	PTHR1 agonist	GLP1R ag
Cc1cccc(C(=O)Nc2nnc(S(=O)(=O)N3c4ccccc4CC3C)s2)c1 (centres undefined)	?	i	i	nt
O=C(NCc1cccnc1)/C(=C\c1ccc(-c2cccc(Cl)c2)o1)S(=O)(=O)c1ccccc1	2µM	?	i	i
CCC(=O)OC1CCC2C3CCc4cc(O)ccc4C3CCC12C (centres undefined)	nt	nt	nt	i
CC(OCCN1CCCC1)(c1ccc(F)cc1)c1ccc(F)cc1	10µM	?	i	i
CC(C)c1ccc(NC2CCCN(C(=O)CCN3CCCC3=O)C2)cc1 (centres undefined)	i	i	i	i
Cc1cccc(NCC(=O)N/N=C\c2c[nH]c3ccccc23)c1	10µM	?	i	i
Cc1nn(CC(C)C)c(Cl)c1C(=O)N(c1ccc(Cl)cc1F)S(C)(=O)=O	8.9µM	i	i	i
O=C(CSc1nnc(COc2ccc(Cl)cc2)o1)N1c2ccccc2CCc2ccccc21	3.5µM	?	i	i
O=C(CSc1cccc2cccnc12)N1CCCC1	0.5µM	0.71µM	i	i
Cc1ccc(S(=O)(=O)N(Cc2ccccc2)Cc2ccco2)cc1	11µM	i	i	i
CN(C)c1ccc(/C=C2/C[N+](C)(C)C/C(=C/c3ccc(N(C)C)cc3)C2=O)cc1	i	8.9µM	i	i
c1ccc2c(c1)CC/C2=N/Nc1nc2ccccc2[nH]1	?	3.5µM	i	i
Cc1onc(-c2ccccc2Cl)c1C(=O)O/N=C(\N)c1ccccc1	10µM	?	i	i
COc1ccc(-c2coc3c(C(=O)NCCN(C)C)cccc23)c(C)c1	11.2µM	i	i	i
Cc1ccc(C)c(N2C(=O)N(Cc3cccc(C(F)(F)F)c3)c3ccccc3S2(=O)=O)c1	?	i	i	i
CCC(C)(C)NC(=O)CSc1nc(Cc2ccccc2)nc2ccccc12	4.5µM	i	i	i
OCC1OC(n2ccc3c2ncn2ncnc32)C(O)C1O (centres undefined)	7.9µM	i	i	i
CCOc1ccc2oc(C(=O)N3CCN(c4ccccc4OCC)CC3)c(C)c2c1	11.2µM	i	i	i
CCOc1ccc2oc(C(=O)NC3CC(C)(C)NC(C)(C)C3)c(C)c2c1	10µM	i	i	i
COc1cc(/C=N/N=C2/C(=O)Nc3ccccc32)ccc1O	i	?	i	i
COc1cccc(NC(=O)CN(C)C(=O)/C=C/c2cn(-c3ccccc3)nc2-c2ccc(C)cc2)c1	2µM	i	i	i
COc1cc(CN(C2CC2)S(=O)(=O)c2ccccc2Br)cc(OC)c1	10µM	i	i	i
Cc1ccc(S(=O)(=O)N2CCOCC2)cc1NC(=O)COc1cccc(Oc2ccccc2)c1	10µM	i	i	i
COc1ccc(C(=O)NOCc2ccccc2)cc1	3.2µM	i	i	i
CCOc1ccc(-c2[nH]ncc2Oc2ccccc2OC)c(O)c1	8.9µM	?	i	i
SMILES	GLP1R inv ag	HEK293 tox	PTHR1 agonist	GLP1R ag
Cc1ccc(Cn2c(CO)cnc2SCC(=O)Nc2ccc(C)c(Cl)c2)cc1	13µM	i	i	nt
COc1cccc(NC(=O)CSc2nc(=O)[nH]c3c2CCCC3)c1	i	i	i	nt
COc1ccc(-c2nc3nc(C)cc(Nc4ccc(C(C)=O)cc4)n3n2)cc1	i	i	i	nt
COC(=O)c1ccc(Cn2c(SCC(=O)Nc3ccc(F)cc3)nc3ccccc32)cc1	i	i	i	nt
CCOc1ccccc1CNC(=O)c1ccc2c(c1)nc1n2CCCCC1	?	i	i	nt
COc1cccc(-n2c(SCc3ccccc3C)nc3c([nH]c4ccccc43)c2=O)c1	?	i	i	i
O=C(N/N=C/c1ccccc1)c1sccc1OCc1ccc(F)cc1	8.9µM	i	i	i
O=C1NN(c2ccccc2)C(=O)/C1=C\c1ccccc1	?	i	i	i
Cc1c(/C=C(\C#N)C(=O)Nc2cccc(Cl)c2)c2ccccc2n1Cc1ccccc1	i	i	i	nt
Cc1ccccc1N(C(=O)c1cccs1)c1nc2ccccc2s1	2.2µM	i	i	i
O=C(c1ccc(OC2CCN(Cc3ccccc3C(F)(F)F)CC2)cc1)N1CCCCC1	5µM	?	i	i
CCO/C=C/C(O)(CNC(=O)c1ccc(C(C)(C)C)cc1)C(F)(F)F (centres undefined)	8.9µM	i	i	i
C(=N\Nc1nc2ccccc2[nH]1)/c1ccc2ncccc2c1	?	?	i	i
CC(C)(C)c1cc(C(=O)NNC(=O)Nc2ccccc2)n(Cc2ccccc2)n1	?	i	i	i
CN1CCN(CCc2nc3cc(NC(=O)COc4ccc(Cl)cc4)ccc3n2C)CC1	10µM	i	i	i
C(=C\c1ccc2ccccc2n1)/c1ccccc1	10µM	i	?	i
Cc1c(Cl)cccc1NC(=O)CSc1nc(=O)[nH]c2c1CCCC2	i	i	i	nt
COc1cc(-c2cc(C(=O)NCc3ccco3)c3ccccc3n2)cc(OC)c1OC	?	?	i	i
O=C(COc1ccc(Cl)cc1)Nc1ccccc1C(=O)OCc1cc(=O)n2ccsc2n1	i	i	i	nt
COc1cccc2nc3c(C(=O)NCCN(C)C)cccc3cc12	12.6µM	i	i	i
COc1ccc(-c2cn3ccccc3n2)cc1	?	i	i	i
CCOc1ccccc1CNC(=O)CN1C(=O)CCc2cc(S(=O)(=O)N3CCCCC3)ccc21	i	i	i	nt
Cc1csc(NC(=O)c2c(-c3c(Cl)cccc3Cl)noc2C)n1	11µM	i	i	i
Cc1cc(Br)ccc1NC(=O)CN1C(=O)C2C3CC(c4ccccc4)C(C3)C2C1=O (centres undefined)	10µM	i	i	i
Oc1ccc(-c2n[nH]c(C(F)(F)F)c2-c2ccccc2)c(O)c1	?	i	i	i
SMILES	GLP1R inv ag	HEK293 tox	PTHR1 agonist	GLP1R ag
CCOc1ccc(NC(=O)CC2C(=O)N(c3cccc(C)c3)C(=O)N2Cc2cccnc2)cc1 (centres undefined)	i	i	i	nt
Cc1ccc(C)c(N(CC(=O)Nc2cc(Cl)ccc2Oc2ccccc2)S(C)(=O)=O)c1	5µM	i	i	i
Cc1ccc(C)c(NC(=O)N2CCN(C(=O)c3nsc4ccccc34)CC2)c1	i	i	i	nt
Oc1ccc(NCc2ccc(OCc3ccccc3)cc2)cc1	i	?	?	i
CCCN(CCC)C(=O)Cc1coc2ccc3ccccc3c12	8.9µM	i	i	i
CCN(CC)c1ccc(NC(=O)CN(C)Cc2cccs2)cc1	11.2µM	i	i	i
